Substitutions are numbered along the chain they refer to.
How the values were obtained:
Assay in all cases: PBM; 200 nM protein, PBS
Conditions in all cases: dsDNA, one strand shown
HOXB9 [1] = biological target: HOXB9 (Homo sapiens, UniProt P17482 171-250, T197M)
HOXC9 [2] = biological target: HOXC9 (Homo sapiens, UniProt P31274 178-260, K195R)
PAX4 [3] = biological target: T1, PAX4 (Homo sapiens, UniProt O43316 9-242, R200K)
T1 sequence: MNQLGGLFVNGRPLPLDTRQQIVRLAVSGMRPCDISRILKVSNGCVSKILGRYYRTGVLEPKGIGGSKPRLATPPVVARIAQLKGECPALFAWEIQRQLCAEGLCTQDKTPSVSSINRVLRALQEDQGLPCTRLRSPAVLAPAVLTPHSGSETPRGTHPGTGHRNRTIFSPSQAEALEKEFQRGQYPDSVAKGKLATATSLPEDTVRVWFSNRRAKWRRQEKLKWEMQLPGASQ

PAX4 [4] = biological target: T2, PAX4 (Homo sapiens, UniProt O43316 9-242)
T2 sequence: T1 sequence with K192R

HOXB9 [5] = biological target: HOXB9 (Homo sapiens, UniProt P17482 171-250)
Sequence of HOXB9 (Homo sapiens, UniProt P17482 171-250) (P17482 171-250): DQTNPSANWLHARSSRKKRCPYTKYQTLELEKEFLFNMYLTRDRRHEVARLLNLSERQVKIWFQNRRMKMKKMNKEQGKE

PAX4 [6] = biological target: T3, PAX4 (Homo sapiens, UniProt O43316 9-242, R200Q)
T3 sequence: T1 sequence with K192Q

HOXC9 [7] = biological target: HOXC9 (Homo sapiens, UniProt P31274 178-260, R193K)
Sequence of HOXC9 (Homo sapiens, UniProt P31274 178-260, R193K) (P31274 178-260 R193K): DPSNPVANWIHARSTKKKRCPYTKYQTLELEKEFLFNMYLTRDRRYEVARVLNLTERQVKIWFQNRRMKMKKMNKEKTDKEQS

PAX4 [8] = biological target: T4, PAX4 (Homo sapiens, UniProt O43316 9-242, F177V)
T4 sequence: T1 sequence with F169V, K192R

PAX4 [9] = biological target: T5, PAX4 (Homo sapiens, UniProt O43316 9-242, F177Y)
T5 sequence: T1 sequence with F169Y, K192R

HOXB9 [10] = biological target: HOXB9 (Homo sapiens, UniProt P17482 171-250, R186Q)
Sequence of HOXB9 (Homo sapiens, UniProt P17482 171-250, R186Q) (P17482 171-250 R186Q): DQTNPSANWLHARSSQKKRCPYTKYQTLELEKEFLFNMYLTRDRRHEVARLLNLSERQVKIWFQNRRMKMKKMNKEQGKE

PAX4 [11] = biological target: T6, PAX4 (Homo sapiens, UniProt O43316 9-242, R227W)
T6 sequence: T1 sequence with K192R, R219W

VENTX [12] = biological target: T7, VENTX (Homo sapiens, UniProt O95231 78-163)
T7 sequence: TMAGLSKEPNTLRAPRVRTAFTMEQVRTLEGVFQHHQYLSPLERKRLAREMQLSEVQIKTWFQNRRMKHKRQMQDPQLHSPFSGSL

VENTX [13] = biological target: T8, VENTX (Homo sapiens, UniProt O95231 78-163, Y115F)
T8 sequence: T7 sequence with Y38F

HOXA2 [14] = biological target: HOXA2 (Homo sapiens, UniProt O43364 129-215, R185K)
Sequence of HOXA2 (Homo sapiens, UniProt O43364 129-215, R185K) (O43364 129-215 R185K): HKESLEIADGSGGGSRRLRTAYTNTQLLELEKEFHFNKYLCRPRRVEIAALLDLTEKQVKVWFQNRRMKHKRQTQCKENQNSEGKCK

HOXA2 [15] = biological target: HOXA2 (Homo sapiens, UniProt O43364 129-215, Y150S)
Sequence of HOXA2 (Homo sapiens, UniProt O43364 129-215, Y150S) (O43364 129-215 Y150S): as the sequence (O43364 129-215 R185K) above, with Y22S, K57R counted along it

HOXA2 [16] = biological target: HOXA2 (Homo sapiens, UniProt O43364 129-215)
Sequence of HOXA2 (Homo sapiens, UniProt O43364 129-215) (O43364 129-215): as the sequence (O43364 129-215 R185K) above, with K57R counted along it

HOXC10 = HOXC10 (Homo sapiens, UniProt Q9NYD6 254-340, K271E)
Sequence of HOXC10 (Q9NYD6 254-340 K271E): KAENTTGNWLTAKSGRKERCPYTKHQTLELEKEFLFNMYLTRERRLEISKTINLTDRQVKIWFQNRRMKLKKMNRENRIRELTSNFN

HOXC9 [17] = biological target: HOXC9 (Homo sapiens, UniProt P31274 178-260, R222W)
Sequence of HOXC9 (Homo sapiens, UniProt P31274 178-260, R222W) (P31274 178-260 R222W): as the sequence (P31274 178-260 R193K) above, with K16R, R45W counted along it

Sequence of HOXB9 (Homo sapiens, UniProt P17482 171-250, T197M) (P17482 171-250 T197M): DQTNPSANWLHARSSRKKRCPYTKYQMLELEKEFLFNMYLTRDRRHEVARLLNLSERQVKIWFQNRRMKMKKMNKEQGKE
Sequence of HOXC9 (Homo sapiens, UniProt P31274 178-260, K195R) (P31274 178-260 K195R): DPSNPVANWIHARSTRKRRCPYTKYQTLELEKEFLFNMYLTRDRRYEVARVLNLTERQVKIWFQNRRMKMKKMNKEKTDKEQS

| Sequence | binding signal (HOXB9 [1]) | binding signal (HOXC9 [2]) | binding signal (PAX4 [3]) | binding signal (PAX4 [4]) | binding signal (HOXB9 [5]) | binding signal (PAX4 [6]) | binding signal (HOXC9 [7]) | binding signal (PAX4 [8]) | binding signal (PAX4 [9]) | binding signal (HOXB9 [10]) | binding signal (PAX4 [11]) | binding signal (VENTX [12]) | binding signal (VENTX [13]) | binding signal (HOXA2 [14]) | binding signal (HOXA2 [15]) | binding signal (HOXA2 [16]) | binding signal (HOXC10) | binding signal (HOXC9 [17]) |
| --- | --- | --- | --- | --- | --- | --- | --- | --- | --- | --- | --- | --- | --- | --- | --- | --- | --- | --- |
| AAATTAAT | 10.1 upbm affinity estimate (log intensity, higher = more binding, comparable within an allelic series) | 12.6 upbm affinity estimate (log intensity, higher = more binding, comparable within an allelic series) | 11.9 upbm affinity estimate (log intensity, higher = more binding, comparable within an allelic series) | 12.4 upbm affinity estimate (log intensity, higher = more binding, comparable within an allelic series) | 11.8 upbm affinity estimate (log intensity, higher = more binding, comparable within an allelic series) | 12.4 upbm affinity estimate (log intensity, higher = more binding, comparable within an allelic series) | 12.5 upbm affinity estimate (log intensity, higher = more binding, comparable within an allelic series) | 10.7 upbm affinity estimate (log intensity, higher = more binding, comparable within an allelic series) | 11.2 upbm affinity estimate (log intensity, higher = more binding, comparable within an allelic series) | 11.5 upbm affinity estimate (log intensity, higher = more binding, comparable within an allelic series) | 11.1 upbm affinity estimate (log intensity, higher = more binding, comparable within an allelic series) |  |  |  |  |  |  |  |
| AATTAACA | 9.97 upbm affinity estimate (log intensity, higher = more binding, comparable within an allelic series) |  | 11.8 upbm affinity estimate (log intensity, higher = more binding, comparable within an allelic series) | 12.5 upbm affinity estimate (log intensity, higher = more binding, comparable within an allelic series) |  | 12.2 upbm affinity estimate (log intensity, higher = more binding, comparable within an allelic series) |  | 10.8 upbm affinity estimate (log intensity, higher = more binding, comparable within an allelic series) | 11.2 upbm affinity estimate (log intensity, higher = more binding, comparable within an allelic series) |  | 11.2 upbm affinity estimate (log intensity, higher = more binding, comparable within an allelic series) | 12.4 upbm affinity estimate (log intensity, higher = more binding, comparable within an allelic series) | 11.7 upbm affinity estimate (log intensity, higher = more binding, comparable within an allelic series) | 13.1 upbm affinity estimate (log intensity, higher = more binding, comparable within an allelic series) | 11 upbm affinity estimate (log intensity, higher = more binding, comparable within an allelic series) | 12.2 upbm affinity estimate (log intensity, higher = more binding, comparable within an allelic series) |  |  |
| CCAATTAA | 10 upbm affinity estimate (log intensity, higher = more binding, comparable within an allelic series) |  | 11.8 upbm affinity estimate (log intensity, higher = more binding, comparable within an allelic series) | 12.3 upbm affinity estimate (log intensity, higher = more binding, comparable within an allelic series) |  | 12.4 upbm affinity estimate (log intensity, higher = more binding, comparable within an allelic series) |  | 10.6 upbm affinity estimate (log intensity, higher = more binding, comparable within an allelic series) | 11.1 upbm affinity estimate (log intensity, higher = more binding, comparable within an allelic series) | 11.4 upbm affinity estimate (log intensity, higher = more binding, comparable within an allelic series) | 11 upbm affinity estimate (log intensity, higher = more binding, comparable within an allelic series) | 12.9 upbm affinity estimate (log intensity, higher = more binding, comparable within an allelic series) | 11.8 upbm affinity estimate (log intensity, higher = more binding, comparable within an allelic series) | 13.1 upbm affinity estimate (log intensity, higher = more binding, comparable within an allelic series) | 10.8 upbm affinity estimate (log intensity, higher = more binding, comparable within an allelic series) | 12.2 upbm affinity estimate (log intensity, higher = more binding, comparable within an allelic series) | 11.9 upbm affinity estimate (log intensity, higher = more binding, comparable within an allelic series) | 11.1 upbm affinity estimate (log intensity, higher = more binding, comparable within an allelic series) |
| GGCAGGCC |  |  | 9.11 upbm affinity estimate (log intensity, higher = more binding, comparable within an allelic series) | 9.17 upbm affinity estimate (log intensity, higher = more binding, comparable within an allelic series) |  | 9.21 upbm affinity estimate (log intensity, higher = more binding, comparable within an allelic series) |  | 9.13 upbm affinity estimate (log intensity, higher = more binding, comparable within an allelic series) | 9.09 upbm affinity estimate (log intensity, higher = more binding, comparable within an allelic series) |  | 9.12 upbm affinity estimate (log intensity, higher = more binding, comparable within an allelic series) |  |  |  |  |  |  |  |
| CAATTAAG |  |  |  |  |  | 11.9 upbm affinity estimate (log intensity, higher = more binding, comparable within an allelic series) |  |  |  |  |  | 12.5 upbm affinity estimate (log intensity, higher = more binding, comparable within an allelic series) | 11.6 upbm affinity estimate (log intensity, higher = more binding, comparable within an allelic series) | 13 upbm affinity estimate (log intensity, higher = more binding, comparable within an allelic series) | 10.7 upbm affinity estimate (log intensity, higher = more binding, comparable within an allelic series) | 12.2 upbm affinity estimate (log intensity, higher = more binding, comparable within an allelic series) |  |  |
| ACCAATTA | 9.73 upbm affinity estimate (log intensity, higher = more binding, comparable within an allelic series) |  | 11.6 upbm affinity estimate (log intensity, higher = more binding, comparable within an allelic series) | 12.2 upbm affinity estimate (log intensity, higher = more binding, comparable within an allelic series) | 11.1 upbm affinity estimate (log intensity, higher = more binding, comparable within an allelic series) | 12.1 upbm affinity estimate (log intensity, higher = more binding, comparable within an allelic series) |  | 10.5 upbm affinity estimate (log intensity, higher = more binding, comparable within an allelic series) | 10.8 upbm affinity estimate (log intensity, higher = more binding, comparable within an allelic series) | 10.9 upbm affinity estimate (log intensity, higher = more binding, comparable within an allelic series) | 10.8 upbm affinity estimate (log intensity, higher = more binding, comparable within an allelic series) | 12.8 upbm affinity estimate (log intensity, higher = more binding, comparable within an allelic series) | 11.8 upbm affinity estimate (log intensity, higher = more binding, comparable within an allelic series) | 13.2 upbm affinity estimate (log intensity, higher = more binding, comparable within an allelic series) | 10.9 upbm affinity estimate (log intensity, higher = more binding, comparable within an allelic series) | 12.1 upbm affinity estimate (log intensity, higher = more binding, comparable within an allelic series) |  |  |
| CAATTAAA | 10.2 upbm affinity estimate (log intensity, higher = more binding, comparable within an allelic series) | 12.9 upbm affinity estimate (log intensity, higher = more binding, comparable within an allelic series) |  |  | 12.3 upbm affinity estimate (log intensity, higher = more binding, comparable within an allelic series) |  | 12.8 upbm affinity estimate (log intensity, higher = more binding, comparable within an allelic series) |  |  | 12 upbm affinity estimate (log intensity, higher = more binding, comparable within an allelic series) |  | 12.3 upbm affinity estimate (log intensity, higher = more binding, comparable within an allelic series) | 11.4 upbm affinity estimate (log intensity, higher = more binding, comparable within an allelic series) |  |  |  | 12.3 upbm affinity estimate (log intensity, higher = more binding, comparable within an allelic series) | 11.3 upbm affinity estimate (log intensity, higher = more binding, comparable within an allelic series) |
| GTAATTGA |  |  |  |  |  |  |  |  |  |  |  |  |  | 12.9 upbm affinity estimate (log intensity, higher = more binding, comparable within an allelic series) | 10.7 upbm affinity estimate (log intensity, higher = more binding, comparable within an allelic series) | 12.1 upbm affinity estimate (log intensity, higher = more binding, comparable within an allelic series) |  |  |
| CCCAATTA |  |  | 11.6 upbm affinity estimate (log intensity, higher = more binding, comparable within an allelic series) | 12.1 upbm affinity estimate (log intensity, higher = more binding, comparable within an allelic series) |  | 11.9 upbm affinity estimate (log intensity, higher = more binding, comparable within an allelic series) |  | 10.4 upbm affinity estimate (log intensity, higher = more binding, comparable within an allelic series) | 10.8 upbm affinity estimate (log intensity, higher = more binding, comparable within an allelic series) |  | 10.7 upbm affinity estimate (log intensity, higher = more binding, comparable within an allelic series) | 12.4 upbm affinity estimate (log intensity, higher = more binding, comparable within an allelic series) | 11.5 upbm affinity estimate (log intensity, higher = more binding, comparable within an allelic series) |  |  |  |  |  |
| ATTAATGC |  |  | 11.7 upbm affinity estimate (log intensity, higher = more binding, comparable within an allelic series) | 12.1 upbm affinity estimate (log intensity, higher = more binding, comparable within an allelic series) |  | 11.7 upbm affinity estimate (log intensity, higher = more binding, comparable within an allelic series) |  | 10.4 upbm affinity estimate (log intensity, higher = more binding, comparable within an allelic series) | 11 upbm affinity estimate (log intensity, higher = more binding, comparable within an allelic series) |  | 10.9 upbm affinity estimate (log intensity, higher = more binding, comparable within an allelic series) |  |  |  |  |  |  |  |

— paper PMC11006913
